Screens: PubChem BioAssay, National Center for Advancing Translational Sciences (NCATS)
Pf growth 48h: Primary qHTS for delayed death inhibitors of the malarial parasite plastid, 48 hour incubation; P. falciparum luciferase growth in erythrocytes, 48 h; Potency, µM (top dose mostly 28.7 µM), without a hit: at the top dose activity change, negative = inhibition, most hits filed as inhibitors; actives 5.9% (n = 310,000); AID 504832, 2011; note: potency is the fitted concentration of half-maximal effect; % is set by controls: 0 for no effect and ±100 for the full control effect
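First compound was added to culture medium, then infected red cells at 0.1% parasitemia and 2% hematocrit (final). After incubation at 37 C under 5% CO2, luciferase detection reagent was dispensed and light output recorded.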
HCV inhibitor: qHTS Assay for Inhibitors of Hepatitis C Virus (HCV). actives 3.4% (n = 340,000). Huh7.5.1 HCVcc-Cre infection, luciferase reporter, 44 h. Potency, µM (series often up to 41.8 µM), inactives show at the highest dose activity change, negative = inhibition, usual class: inhibitors; note: potency is the fitted concentration of half-maximal effect; % is set by controls: 0 for no effect and ±100 for the full control effect
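Luciferase read-out (15 sec integration) after a 15 min room-temperature substrate step quantifies HCVcc-Cre infection. Cells, 1,000 per well, had compound added 4 h post-plating, then virus at ~0.5 moi, and were cultured 44 h.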
Shiga inhibitor: A qHTS for Small Molecule Inhibitors of Shiga Toxin. inhibition, % at 38.7 µM. actives 9.2% (n = 290,000). Vero cells, Shiga toxin protein synthesis inhibition reporter. AID 2315, 2010; in the data active = inhibition mostly above about 28%, no sharp cut-off; inactive = mostly below about 43%; note: 0% is about no effect
CHX counter: Cycloheximide Counterscreen for Small Molecule Inhibitors of Shiga Toxin. AID 2314, 2010. max response, %. cell reporter, cycloheximide protein synthesis inhibition counterscreen. actives 12% (n = 300,000); in the data active = max response mostly above about 13%, no sharp cut-off; inactive = mostly below about 14%; note: read at 38.3 µM for the half of the compounds with a filed dose; 0% is about no effect
Pf growth 96h: Primary qHTS for delayed death inhibitors of the malarial parasite plastid, 96 hour incubation; P. falciparum luciferase reporter growth, 96 h; Potency, µM (titrated, usually from 28.7 µM), for inactives: at the top dose activity change, negative = inhibition, usual class: inhibitors; actives 6.9% (n = 320,000); note: potency is the fitted concentration of half-maximal effect; % is set by controls: 0 for no effect and ±100 for the full control effect
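Cell-based qHTS: luciferase-tagged P. falciparum in erythrocytes (2% hematocrit, 0.05% parasitemia final) incubated with compounds for 96 hours, 37 C, 5% CO2; luciferase detection reagent then added and luminescence measured.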
AMA1 RON2 block: qHTS for Inhibitors of AMA1-RON; Towards Development of Antimalarial Drug Lead: Primary Screen. Plasmodium falciparum AMA1 (3D7) - RON2 peptide interaction. AlphaScreen AMA1-biotinylated RON2 peptide binding. Potency, µM (highest dose often 58.2 µM), without a hit: at the top dose activity change, negative = inhibition, most hits filed as inhibitors. actives 0.2% (n = 360,000);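 note: potency is the fitted concentration of half-maximal effect; 0% = vehicle wells and -100% = peptide control; nearly all actives have a fitted effect of over 45% in size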
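AMA1 (3D7) with his tag at 25 nM final met compounds first, then biotinylated RON2 peptide at 25 nM; detection used donor plus acceptor beads, 10 µg/mL apiece, read by AlphaScreen after 30 min at room temperature.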
The depositor's hits bear a star. Hits are enriched below; roughly 21% of the tested compounds scored in any of these assays. Unless noted, calls come from the whole dose curve; as a rule, active = well fitted curve in the direction sought with a large enough effect; inconclusive = small, poorly fitted or top-dose-only effect, or another doubt; inactive = no such curve, though single readings can be large; an effect the other way counts as inactive or inconclusive.

What do the screens show for `N#Cc1ncc(-c2ccc3c(c2)OCCOCCOCCOCCO3)nc1C#N`?
Pf growth 48h: inconclusive; HCV inhibitor: -9%; Shiga inhibitor: 15; CHX counter: 0; Pf growth 96h: 12µM*; AMA1 RON2 block: -1%

How did CCCN(CCC)S(=O)(=O)c1ccc(NC(=O)Cc2cccs2)cc1 do in these assays?
Shiga inhibitor: 16; CHX counter: 1; Pf growth 96h: inconclusive; AMA1 RON2 block: -3%

What do the screens show for `CC(C)CN(/C=N/c1sc2c(c1C#N)CCCCC2)CC(C)C`?
HCV inhibitor: -19%; Shiga inhibitor: -4; CHX counter: -2; Pf growth 96h: inconclusive; AMA1 RON2 block: -10%

Results for CCCCCCCC(=O)Nc1cc(C(=O)NCCC)ccc1N1CCC2(CC1)CC(c1ccccc1)=NO2 ?
Pf growth 48h: inconclusive; HCV inhibitor: 12%; Shiga inhibitor: -3; CHX counter: 1; Pf growth 96h: 7.4µM*; AMA1 RON2 block: -5%

Results for CCOC(=O)C1C(=O)C=C(c2ccccc2)CC1c1ccccc1 (centres undefined) ?
HCV inhibitor: -21%; AMA1 RON2 block: 3%

Results for CCOC(=O)/C(=N/Nc1ccccc1)N1CCCc2ccccc21 ?
Pf growth 48h: 15µM*; HCV inhibitor: 0%; Shiga inhibitor: 16; CHX counter: 1; Pf growth 96h: inconclusive; AMA1 RON2 block: inconclusive

How did Cn1c(CSc2nc3ccccc3s2)nc2ccccc21 do in these assays?
Pf growth 48h: 52%; HCV inhibitor: inconclusive; Shiga inhibitor: 77*; CHX counter: 39*; Pf growth 96h: -9%; AMA1 RON2 block: 0%

What do the screens show for `O=C(CCNC(=O)c1ccccc1Cl)Nc1cc(C(F)(F)F)ccc1Cl`?
Pf growth 48h: 17%; HCV inhibitor: -15%; Shiga inhibitor: 7; CHX counter: -2; Pf growth 96h: 4%; AMA1 RON2 block: -5%

How did COc1ccc(/C=C/C(=O)c2nc3ccccc3n2CC(=O)c2ccc(OC)cc2)cc1 do in these assays?
Pf growth 48h: 10µM*; HCV inhibitor: -18%; Shiga inhibitor: -22; CHX counter: -4; Pf growth 96h: -186%; AMA1 RON2 block: 18%

Results for Oc1ccc(N2CCN(C(c3ccccn3)c3nnnn3C3CCCC3)CC2)cc1 (centres undefined) ?
Pf growth 48h: 10µM*; HCV inhibitor: -4%; Shiga inhibitor: -3; CHX counter: -2; Pf growth 96h: 8%; AMA1 RON2 block: 5%

Results for Cc1cccc(Oc2coc3cc(OC(=O)c4cccs4)ccc3c2=O)c1 ?
Pf growth 48h: 35%; HCV inhibitor: 13%; Shiga inhibitor: 50*; CHX counter: 29*; Pf growth 96h: 193%; AMA1 RON2 block: -14%

Results for N=C1/C(=C/c2ccc(-c3cccc(C(=O)O)c3)o2)C(=O)N=C2SC(CC(=O)N3CCOCC3)=NN12 ?
Pf growth 48h: 48%; HCV inhibitor: 11%; Shiga inhibitor: 11; CHX counter: 25*; Pf growth 96h: 51%; AMA1 RON2 block: -2%

How did c1ccc(-c2nnsc2Sc2ccccn2)cc1 do in these assays?
Pf growth 48h: 34%; HCV inhibitor: inconclusive; Shiga inhibitor: 56*; CHX counter: 32*; Pf growth 96h: 21%; AMA1 RON2 block: 41%

How did Cc1cc(S(=O)(=O)N2CCCCC2)ccc1OCC(=O)N1CCCC1 do in these assays?
Pf growth 48h: -21%; HCV inhibitor: -23%; Shiga inhibitor: 7; CHX counter: -4; Pf growth 96h: inconclusive; AMA1 RON2 block: 5%

What do the screens show for `O=C(Cc1ccsc1)NNC(=O)c1ccc(F)cc1`?
Pf growth 48h: 8%; HCV inhibitor: -10%; Pf growth 96h: 12%; AMA1 RON2 block: 46%

What do the screens show for `CN(Cc1ccccc1)C(=O)c1cccc(NC(=O)Cc2cccc(NC(=O)C3CCN(C(=O)C4CCC4)CC3)c2)c1`?
HCV inhibitor: -21%; AMA1 RON2 block: -15%

What do the screens show for `C[C@@H]1CN([C@H](C)CO)C(=O)c2cc(C#CC3CCCCC3)cnc2O[C@H]1CN(C)Cc1cccnc1`?
AMA1 RON2 block: -5%

Results for COC(=O)c1cccc2c(C(=O)O)cc(-c3ccccc3)nc12 ?
HCV inhibitor: 36%; AMA1 RON2 block: 74%

Results for CCCC[C@@H]1CNC(=O)C(=O)N1CCc1cccc(F)c1 ?
AMA1 RON2 block: 42%

What do the screens show for `O=C1CCC2(CCCC2)c2ccccc21`?
AMA1 RON2 block: 12%

What do the screens show for `C/C(Cn1cnc([N+](=O)[O-])n1)=N\NC(=O)c1ccccc1`?
Pf growth 48h: 40%; HCV inhibitor: 5%; Shiga inhibitor: 57*; CHX counter: 30*; Pf growth 96h: -1%; AMA1 RON2 block: 19%

Results for Cc1cccn2c(=O)c3cc(C(=O)NC4CCCC4)c(=N)n(Cc4ccc(F)cc4)c3nc12 ?
Pf growth 48h: inconclusive; HCV inhibitor: 11µM*; Shiga inhibitor: -15; CHX counter: -8; Pf growth 96h: inconclusive; AMA1 RON2 block: 9%

Results for Cc1nn(C)c(C(=O)Nc2ccc(Cl)c([N+](=O)[O-])c2)c1Cl ?
Pf growth 48h: 23%; HCV inhibitor: inconclusive; Shiga inhibitor: 1; CHX counter: 0; Pf growth 96h: 9%; AMA1 RON2 block: 7%

How did Nc1nnc(N)c2ccccc12 do in these assays?
Pf growth 48h: 31%; HCV inhibitor: -9%; Shiga inhibitor: -13; CHX counter: 2; Pf growth 96h: inconclusive; AMA1 RON2 block: -3%

Results for O=C(COC(=O)c1cc([N+](=O)[O-])ccc1N1CCOCC1)Nc1cccc(F)c1 ?
Pf growth 48h: 24%; HCV inhibitor: 13µM*; Shiga inhibitor: -4; CHX counter: 7; Pf growth 96h: -18%; AMA1 RON2 block: 33%

Results for Oc1ccc2ccccc2c1CN1CCCC1 ?
Pf growth 48h: 13µM*; HCV inhibitor: 10%; Shiga inhibitor: -2; CHX counter: -3; Pf growth 96h: 38%; AMA1 RON2 block: -4%

How did Cc1cc(NC(=O)CSCC(=O)Nc2nc3ccccc3s2)no1 do in these assays?
Pf growth 48h: 16%; HCV inhibitor: 7%; Pf growth 96h: -3%; AMA1 RON2 block: -2%
